aSyn 5UTR act: Activators via SNCA 5'UTR binding, MLPCN. alpha-synuclein 5'UTR reporter, activators screen. activity score, % (tested at 7.5 µM), hits read low. hit rate 7.1% among 300,000. AID 1814, 2009; in the data active = activity score below about -60%
Large screens that a line does not name were inactive. These entries were drawn from the full list.

O=C(NC(c1cccnc1)C(F)(F)F)c1cc(COc2ccc3c(c2)CCCC3)on1 (stereo not drawn)	aSyn 5UTR act -104
CCOC(=O)c1csc(-c2ccc3c(c2)CCO3)n1	aSyn 5UTR act -109.5
Cc1ccc(Cn2ncn(-c3ccccc3)c2=O)cc1	aSyn 5UTR act -74
O=C(CSCc1ccco1)c1ccc(Cl)s1	aSyn 5UTR act -115.6
COc1ccccc1-c1coc2cc(O)cc(O)c2c1=O	aSyn 5UTR act -71
Clc1ccc(CONc2ncnc3nonc23)c(Cl)c1	aSyn 5UTR act -124
COc1cc(Cl)ccc1OCc1cc(C(=O)N2CCCC(OC)C2)no1 (stereo not drawn)	aSyn 5UTR act -147.5
N/C(=N\OC(=O)CC1CCCCC1)c1ccc(Br)cc1	aSyn 5UTR act -83.2
CC(=O)Oc1ccc(/C=C2/Oc3ccccc3C2=O)cc1	aSyn 5UTR act -75
O=C(COc1ccccc1)Nc1ccccc1N1CCN(c2ccccc2)CC1	none
Cc1cc(/C=C(\C#N)C(=O)NCC2CCCO2)c(C)n1-c1ccc(Cl)cc1 (stereo not drawn)	aSyn 5UTR act -267.3
COc1c(C(=O)NNC(=O)c2ccccc2Cl)csc1Br	aSyn 5UTR act -85
CCOc1cccc(/C=N/Nc2ccc(S(=O)(=O)N(CC)CC)cn2)c1O	none
Cc1cc(N2CCCCCC2)nc2ccc(F)cc12	aSyn 5UTR act -64
CCCCn1cnc2c([nH]c3cc(OC)ccc32)c1=O	aSyn 5UTR act -129.2
O=[N+]([O-])c1ccc2c(c1)nc1n2CCN(C2CCCCC2)C1	aSyn 5UTR act -127
COc1ccc(C(=O)CSc2nnn(-c3cccc(NC(C)=O)c3)n2)cc1	aSyn 5UTR act -119
O=C(Nc1ccncc1)c1ccc2c(c1)OCCO2	aSyn 5UTR act -68
COc1ccc2cc(C(=O)NCc3ccccc3)[nH]c2c1	aSyn 5UTR act -66
NNc1nc2ccc(F)cc2s1	aSyn 5UTR act -254
COc1ccc(-c2nc3c4ccccc4[nH]c(=O)n3n2)cc1	aSyn 5UTR act -82
Cn1c(-c2cccs2)nc2ccccc21	aSyn 5UTR act -93.2
COC(=O)c1c(NC(=O)c2ccc(OC(C)C)cc2)sc2c1CC(C)(C)NC2(C)C	none
N#CC1=C(N)Oc2cc(N)ccc2C1C1CCCCC1 (stereo not drawn)	aSyn 5UTR act -89.3
COc1cccc(C(=O)Nc2ccc(C(=O)c3ccccc3)cc2)c1	aSyn 5UTR act -94.4
Cc1ccc(NC(=O)CC2COc3ccccc3O2)cc1 (stereo not drawn)	aSyn 5UTR act -88.6
NC(=O)c1cc(Br)cc(C2CCCCC2)c1O	none
CNC(=O)c1cccnc1Nc1cccc(C(F)(F)F)c1	aSyn 5UTR act -148
Cc1cc(NC(=O)c2noc3c2CCc2ccccc2-3)no1	aSyn 5UTR act -77.0
Cc1nc(N2CCN(S(=O)(=O)c3ccccc3)CC2)c2cc(-c3ccccc3)sc2n1	aSyn 5UTR act -113.4
CN(C)CCn1cnc2c(c1=N)C(c1ccccc1)c1ccc3ccccc3c1O2 (stereo not drawn)	none
Cc1cccc(CN2C(=O)/C(=C\c3ccc(C(=O)NCCCN4CCN(C)CC4)cc3)Oc3ccccc32)c1	none
COc1cccc(C(=O)/C=C/Nc2cc(C)ccc2O)c1	aSyn 5UTR act -260.9
O=C(NNC(=O)c1ccccc1O)c1ccc(Br)cc1	aSyn 5UTR act -116
O=C(Nc1nc2ccccc2n1CCN1CCOCC1)c1cn(-c2ccccc2)nc1-c1ccccc1	none
Cc1ccc(OC(=O)c2cccc(S(=O)(=O)N3CCCC3)c2)c(-n2nc3ccccc3n2)c1	aSyn 5UTR act -161.6
O=C(CCN1CCc2ccccc21)c1ccc2c(c1)OCCO2	aSyn 5UTR act -155
CCc1ccc(O)c(-c2cc(C(=O)Nc3cccnc3)[nH]n2)c1	aSyn 5UTR act -162
Cc1ccc(C(=O)CSc2nnc(N)s2)c(C)c1	aSyn 5UTR act -92.0
CN1CCN(Cn2cc(/C=C/C(=O)c3ccccc3)c3ccccc32)CC1	aSyn 5UTR act -312
COC(=O)c1c(NC(=O)c2ccccc2[N+](=O)[O-])sc2c1CC(C)(C)NC2(C)C	aSyn 5UTR act -70
Clc1cccc2sc(-c3nnc(-c4ccccc4)o3)c(Cl)c12	aSyn 5UTR act -137
O=[N+]([O-])c1cccc(/C=C/c2ccccn2)c1	aSyn 5UTR act -141
CCc1nc2ccc(C(=O)NCCc3ccco3)cc2nc1CC	aSyn 5UTR act -63
O=C(Nc1ccc(Cl)cc1)c1csc(-c2ccccc2)n1	aSyn 5UTR act -68
O=C(/C=C/c1cccc(O)c1)c1ccc(N2CCOCC2)cc1	aSyn 5UTR act -182
NC(=O)c1ccsc1NC(=O)c1ccc(S(=O)(=O)N2CCCC2)cc1	aSyn 5UTR act -102.7
Nc1c(C(=O)c2ccc(Br)s2)oc2ccccc12	aSyn 5UTR act -149.4
O=C(Nc1ccc2nc(-c3ccc(Br)o3)[nH]c2c1)c1cccs1	aSyn 5UTR act -112
O=C(Nc1ccc2nn(-c3ccccc3)nc2c1)c1cccs1	aSyn 5UTR act -178
Clc1ccc(CSc2nnc3ccccn23)c(Cl)c1	aSyn 5UTR act -75
Cc1cc(N2CCOCC2)nc2ccc(NC(=O)CCC(=O)N3CCN(c4ccccc4)CC3)cc12	aSyn 5UTR act -87
COc1ccccc1N=c1oc2cc(O)ccc2cc1C(N)=O	aSyn 5UTR act -74
Cc1cnc(C(=O)Nc2ccc(F)c(F)c2)cn1	aSyn 5UTR act -133
O=C(NC1CCCC1)c1cc2c(ccc3ccccc32)o1	aSyn 5UTR act -202
CCn1c(C)cc(C=C2C(=O)c3ccccc3C2=O)c1C	aSyn 5UTR act -92
O=S(=O)([N-]c1nc2ccccc2nc1-[n+]1ccc(-c2ccncc2)cc1)c1ccccc1	aSyn 5UTR act -105.0
CC(C)NC(=O)c1cc(-c2ccc3c(c2)OCO3)on1	aSyn 5UTR act -110
Cc1occc1C(=O)N/N=C/C=C/c1ccc(N(C)C)cc1	aSyn 5UTR act -129.2
Cn1c(=NC(=O)C2=NNC(=O)CC2)sc2ccccc21	none
CCc1ccc(NC(=O)c2cnn3ccccc23)cc1	none
CCCCNC(=O)CSc1nc2ccc(N3CCOCC3)cc2c(=O)n1CCc1ccccc1	aSyn 5UTR act -92
Cc1ccc(Nc2nc(-c3ccncc3)cs2)cc1	aSyn 5UTR act -331.1
CN(c1cccc(NC(=O)c2ccc(C(C)(C)C)cc2)c1)S(C)(=O)=O	aSyn 5UTR act -174
O=C(NNC(=O)c1ccccc1O)c1ccc(Cl)cc1	aSyn 5UTR act -81
Cc1ccc(-c2csc3nc(-c4ccncc4)[nH]c(=O)c23)cc1	aSyn 5UTR act -86.1
Clc1ccccc1OCc1nnc(-c2ccccc2Br)o1	aSyn 5UTR act -172.6
COc1cc(/C=N/Nc2ccc(F)cc2F)cc(OC)c1O	aSyn 5UTR act -63
Cc1ccc(NC(=O)Cn2nnc3ccccc3c2=O)cc1	aSyn 5UTR act -93
Cc1ccccc1NC(=O)C(=O)Nc1ccccc1C	aSyn 5UTR act -143
COc1ccc(NC(=O)Nc2ccc(N(C)C)cc2)cc1	aSyn 5UTR act -124
O=C(N/N=C/c1ccc([N+](=O)[O-])o1)c1cc(-c2ccncc2)nc2ccccc12	aSyn 5UTR act -66.7
COCC(=O)Nc1c(C(=O)Nc2ccc3c(c2)OCO3)oc2ccccc12	aSyn 5UTR act -117
Cc1ccccc1C(=O)O/N=C(\N)c1cccc([N+](=O)[O-])c1	aSyn 5UTR act -274.9
CCOC(=O)c1cnn(-c2ccc(C(C)C)cc2)c1NC(=O)C1CCC1	aSyn 5UTR act -81
COc1ccc(C)cc1NC(=O)CSc1nnc(-c2ccc(C)cc2)o1	aSyn 5UTR act -108.8
CC(C)(C)c1nnc(NC(=O)c2ccc3c(c2)OCO3)s1	aSyn 5UTR act -191
Cc1nc(-c2ccc(NC(=O)c3ccccc3Br)cc2)cs1	aSyn 5UTR act -161
C/C(=N/NC(=O)c1cc(C2CC2)[nH]n1)c1cccs1	none
O=C(Nc1ccc(NC(=O)C2CC2)nc1)c1cccs1	aSyn 5UTR act -96
COc1cc(/C=N/NC(=O)c2nnn(-c3nonc3N)c2C(C)C)ccc1OCc1ccc(F)cc1	aSyn 5UTR act -143
CCOC(=O)c1cccc(N/C=C/C(=O)c2ccc(OC)c(OC)c2)c1	aSyn 5UTR act -130.3
COC(c1ccccc1)c1nnc(CCC(=O)N(C)C(C2CC2)C2CC2)o1 (stereo not drawn)	aSyn 5UTR act -147
O=C(NC(=S)Nc1ccc(N2CCOCC2)cc1)c1cccc(Cl)c1	aSyn 5UTR act -72
